The sample as a whole holds a higher share of hits than the screen did.
BLM helicase inh: qHTS Assay for Inhibitors of Bloom's syndrome helicase (BLM) | RecQ-like DNA helicase BLM (Homo sapiens), P54132 | recombinant BLM DNA unwinding, fluorescence dequenching | Potency, µM (titrated, usually from 56.1 µM), for inactives: top-dose activity change, negative = inhibition, hits mostly inhibitors | 350,000 compounds, 0.2% hits | AID 2528, 2010;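 note: plate controls were vehicle for no effect and no enzyme for full effect; nearly all actives have a fitted effect of over 35% in size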
TDP1 inh: qHTS Assay for Inhibitors of Tyrosyl-DNA Phosphodiesterase (TDP1); Tyrosyl-DNA phosphodiesterase 1 (Homo sapiens), Q9NUW8; recombinant TDP1, AlphaScreen DNA substrate cleavage; Potency, µM (series often up to 130 µM), without a hit: top-dose activity change, negative = inhibition, most hits filed as inhibitors; 350,000 compounds, 0.28% hits; AID 485290, 2010; note: nearly all actives have a fitted effect of over 40% in size
Target sequence (Q9NUW8 whole entry, looked up): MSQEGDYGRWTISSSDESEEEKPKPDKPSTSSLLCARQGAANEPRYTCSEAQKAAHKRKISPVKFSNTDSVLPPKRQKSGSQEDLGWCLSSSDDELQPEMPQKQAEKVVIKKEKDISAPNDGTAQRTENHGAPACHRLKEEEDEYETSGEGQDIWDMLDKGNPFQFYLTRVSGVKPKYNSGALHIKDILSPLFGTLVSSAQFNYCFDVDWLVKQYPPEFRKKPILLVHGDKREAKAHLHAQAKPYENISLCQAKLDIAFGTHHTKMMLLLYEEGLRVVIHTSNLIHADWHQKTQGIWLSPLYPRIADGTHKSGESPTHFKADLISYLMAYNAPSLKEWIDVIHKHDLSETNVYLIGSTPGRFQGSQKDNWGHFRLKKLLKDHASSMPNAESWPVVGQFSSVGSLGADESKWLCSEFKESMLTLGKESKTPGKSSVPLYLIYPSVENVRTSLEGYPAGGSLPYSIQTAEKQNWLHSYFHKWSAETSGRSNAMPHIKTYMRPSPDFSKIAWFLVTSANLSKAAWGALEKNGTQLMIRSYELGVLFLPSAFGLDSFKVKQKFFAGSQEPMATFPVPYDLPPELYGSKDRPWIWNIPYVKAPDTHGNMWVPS
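Enzyme-compound mixtures sat 15 min at room temperature, followed by a 5 min reaction with 15 nM final substrate and 10 min with AlphaScreen beads. Recombinant human Tdp1 was used at 1 nM final.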
L3MBTL1 inh: qHTS Assay for the Inhibitors of L3MBTL1. Lethal(3)malignant brain tumor-like protein 1 (Homo sapiens), Q9Y468. AlphaScreen L3MBTL1–H3K9me1 peptide binding. Potency, µM (series often up to 57.1 µM), inactives show top-dose activity, negative = inhibition, hits mostly inhibitors. 230,000 compounds, 0.66% hits; note: nearly all actives have a fitted effect of over 60% in size
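L3MBTL1 (50 nM) pre-complexed 30 min with biotinylated H3(1-15)K9me1 peptide (75 nM), then compounds added for 30 min at room temperature; AlphaScreen streptavidin donor/nickel chelate acceptor beads (10 ug/mL final) read after 30 min dark incubation.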
APE1 inh-1: qHTS Assay for Inhibitors of the Human Apurinic/apyrimidinic Endonuclease 1 (APE1). recombinant APE1, TAMRA/BHQ-2 abasic DNA cleavage fluorescence. Potency, µM (series often up to 65.8 µM), for the others: at the top dose activity change, negative = inhibition, actives largely listed as inhibitors. 350,000 compounds, 0.35% hits. AID 2517, 2012;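 note: plate controls were vehicle for no effect and reference inhibitor for full effect; nearly all actives have a fitted effect of over 55% in size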
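Activity was derived from the fluorescence gain between first and third kinetic reads (60 s intervals, ex 525/em 598 nm) after 50 nM THF-abasic TAMRA/BHQ-2 duplex was added to 0.75 nM APE1 preincubated 15 min with compound.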
RECQ1 inh: qHTS Assay for Inhibitors of RecQ-Like Dna Helicase 1 (RECQ1). Potency, µM (doses to about 57.3 µM), for the others: at the highest dose activity, negative = inhibition, hits mostly inhibitors. 240,000 compounds, 0.54% hits. RECQ1 DNA unwinding, red fluorescence kinetic read. ATP-dependent DNA helicase Q1 (Homo sapiens), P46063;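 note: plate controls were vehicle for no effect and no enzyme for full effect; nearly all actives have a fitted effect of over 30% in size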
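RECQ1T1 50 nM; forked duplex (20 bp + 30-nt ss tails) 200 nM, ATP 2 mM final; pH 8.0, 2 mM MgCl2, 2.5 ug/ml poly(dI-dC); 15 min compound preincubation; discontinuous kinetic read over 2 h at RT.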
JMJD2E inh: qHTS Assay for Inhibitors of Human Jumonji Domain Containing 2E (JMJD2E) | Lysine-specific demethylase 4E (Homo sapiens), B2RXH2 | JMJD2E catalytic domain, FDH-coupled NADH fluorescence (FDH is formaldehyde dehydrogenase) | Potency, µM (titrated, usually from 57.1 µM), inactives show top-dose activity change, negative = inhibition, most hits filed as inhibitors | 230,000 compounds, 1.6% hits | AID 2147, 2009; active = well fitted inhibition curve with a large enough effect, not every such curve was filed as active; inconclusive = small, poorly fitted or top-dose-only effect, or another doubt; inactive = no such curve, though single readings can be large or run the other way;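 note: 0% = wells with enzyme and -100% = buffer wells without enzyme; nearly all actives have a fitted effect of over 50% in size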
APE1 dye cs: Counterscreen for APE1 Inhibitors: Fluorescent Dye Displacement Assay; 480 compounds, 7% hits; shares compounds with APE1 inh-1; DNA fluorescent dye displacement counterscreen, fluorescence; Potency, µM (series often up to 28.5 µM), inactives show at the highest dose activity change, negative = inhibition, most hits filed as inhibitors;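 note: loss of thiazole orange fluorescence as the dye is displaced from duplex DNA; 0% = ThO with dsDNA and no compound and -100% = ThO without dsDNA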
EndoIV counter: Counterscreen for APE1 Inhibitors: qHTS Assay for Inhibitors of Endonuclease IV; E. coli Endo IV, fluorogenic AP-site DNA cleavage; shares compounds with APE1 inh-1; 560 compounds, 4% hits; Potency, µM (doses to about 27.1 µM), without a hit: at the top dose activity change, negative = inhibition, most hits filed as inhibitors; AID 2565, 2010;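 note: plate controls were uninhibited enzyme wells for no effect and no enzyme buffer wells for full effect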
APE1 inh-2: Confirmation qHTS Assay for Inhibitors of the Human Apurinic/apyrimidinic Endonuclease 1 (APE1). 750 compounds, 44% hits. AID 2572, 2010. Potency, µM (doses to about 57.1 µM), without a hit: at the top dose activity change, negative = inhibition, most hits filed as inhibitors. shares compounds with APE1 inh-1. purified APE1, fluorogenic abasic-site DNA cleavage; note: nearly all actives have a fitted effect of over 30% in size
APE1 FP: qHTS FP-Based Assay for Inhibitors of the Human Apurinic/apyrimidinic Endonuclease 1 (APE1); shares compounds with APE1 inh-1; APE1 binding to TAMRA-labelled double-stranded DNA, fluorescence polarization displacement; 480 compounds, 7% hits; Potency, µM (doses to about 28.5 µM), for the others: at the top dose activity, negative = inhibition, hits mostly inhibitors
* marks the source's active call; other numbers are inactive results; i = inactive; ? = inconclusive; / = not tested or not shown; ! = repeats disagree; [ ] = dose if it differs, or a comment. Unless noted, calls come from the whole dose curve; as a rule, active = well fitted curve in the direction sought with a large enough effect; inconclusive = small, poorly fitted or top-dose-only effect, or another doubt; inactive = no such curve, though single readings can be large; an effect the other way counts as inactive or inconclusive. Unless noted, % is set by controls: 0 for no effect and ±100 for the full control effect; potency is the fitted concentration of half-maximal effect.

SMILES	BLM helicase inh	TDP1 inh	L3MBTL1 inh	APE1 inh-1	RECQ1 inh	JMJD2E inh	APE1 dye cs	EndoIV counter	APE1 inh-2	APE1 FP
CCOC(=O)CN1C(=O)S/C(=C/c2ccc(N3CCCCC3)o2)C1=O	-3.6%	2.0%	3.6%	14.7%	i	-1.1%	/	/	/	/
Cc1nc(-c2ccc(O)c(O)c2)cs1	0.5%	2.2%	/	3.16µM*	?	15.8µM*	0.7%	183.4%	-8.0%[24.4 µM]	-3.4%
CN(C)[C@H]1C(=O)C(C(=O)NCN2CCCC2)=C(O)[C@]2(O)C(=O)C3=C(O)c4c(O)cccc4[C@@](C)(O)[C@H]3C[C@@H]12	-13.4%[21.4 µM]	?	/	/	-21.5%[25.9 µM]	11.2µM*	5.2%	-8.9%	-10.9%[24.4 µM]	?
Cc1ccc(N(CC(=O)Nc2ccc(Br)c(C)c2)S(=O)(=O)c2cccs2)cc1	-0.8%	-4.7%	/	/	/	/	/	/	/	/
COc1ccc2[nH]c(C(=O)O)c(CCN3C(=O)c4cccc([N+](=O)[O-])c4C3=O)c2c1	-28.3%	44.7µM*	7.1%	?	-7.0%	-8.4%	/	/	39.8µM*	/
COc1ccc(OC)c(/C(C)=N/Nc2ccc(C(=O)O)cc2)c1	-4.2%	/	-16.0%	28.2µM*	-15.5%	?	-0.5%	2.5%	?	-13.9%
COc1cc(NC(=O)c2csc(N)n2)cc(C(=O)Nc2cccc(C(F)(F)F)c2)c1	-9.4%	7.1%	/	-4.6%	-23.8%	-26.7%	/	/	/	/
CCC(C)C(=O)OCC1(c2ccc(C)cc2OC(=O)C(C)C)CO1 (centres undefined)	-12.1%	/	/	?	-13.7%	-8.2%	?	-9.2%	11.2µM*	?
Cc1nc2sc3c(c2c(=O)[nH]1)CCC3	2.6%	5.2%	/	-1.4%	i	5.8%	/	/	/	/
O=c1c(OC2OC(CO)C(O)C(O)C2OC2OC(CO)C(O)C(O)C2O)c(-c2ccc(O)cc2)oc2cc(O)cc(O)c12 (centres undefined)	-19.5%	/	/	8.91µM*	10µM*	28.2µM*	1.1%	12.0%	?	-41.9%
Cc1cc2nc(-c3cccc(NC(=O)COc4ccc(C(C)C)cc4)c3)oc2cc1C	-0.6%	3.2%	/	/	/	/	/	/	/	/
COc1cccc2c1-c1c(O)cccc1C2=O	-7.1%	/	17.2%	3.4%	/	/	/	/	/	/
Nc1ccc(N)c(C(=O)O)c1	5.62µM*	0.282µM*	/	1.26µM*	11.2µM*	-5.8%	/	/	2.24µM*	/
CC(NNC(=O)c1ccccc1)c1ccccc1 (centres undefined)	2.8%	-2.2%	/	/	/	/	/	/	/	/
COc1cc(/C=N/Nc2ccc(C(=O)O)cc2)ccc1O	3.0%	?	/	14.1µM*	i	?	-8.9%	4.7%	14.1µM*	12.9%
C[C@]12O[C@H](C[C@]1(O)CO)n1c3ccccc3c3c4c(c5c6ccccc6n2c5c31)CNC4=O	-10.4%	/	/	/	/	/	/	/	/	/
CS(=O)(=O)C1=NSC2=NC(=O)/C(=C\c3cccn3-c3ccc(Cl)cc3)C(=N)N21	?	79.4µM*	-25.4%	?	-19.5%	?	/	/	14.1µM*	/
Cn1nnnc1SCC1=C(C(=O)O)N2C(=O)[C@@H](NC(=O)[C@H](O)c3ccccc3)[C@H]2SC1	38.2%	15.8µM*	?	?	7.6%	-14.7%	/	/	39.8µM*	/
CNc1cccc(S(=O)(=O)N2CCCN(S(=O)(=O)c3ccc4c(c3)OCCO4)CC2)c1	/	0.0%	/	/	/	/	/	/	/	/
O=C(/C=C/c1ccccc1)c1cc(Br)ccc(=O)c1O	-18.8%	/	/	?	31.6µM*	12.6µM*	?	-1.0%	?	?
O=C(CSc1nc(NS(=O)(=O)c2ccccc2)cc(=O)[nH]1)Nc1cccc(C(F)(F)F)c1	-8.0%	1.5%	/	-11.6%	/	/	/	/	/	/
O=C1N[C@@H]2[C@H](CCCCC(=O)Oc3ccc([N+](=O)[O-])cc3)SC[C@H]2N1	-2.7%	29.2%	/	-2.0%	-7.0%	/	/	/	/	/
C=CC1=C(C(=O)O)N2C(=O)[C@@H](NC(=O)/C(=N\OCC(=O)O)c3csc(N)n3)[C@@H]2SC1	-3.3%[21.4 µM]	14.1µM*	/	/	-1.7%[25.9 µM]	-6.9%[25.5 µM]	-4.3%	25.1%	12.6µM*	1.9%
O=C(Nc1nnc(C23CC4CC(CC(C4)C2)C3)s1)c1ccc(N2C(=O)CCC2=O)cc1	-2.9%	44.7µM*	?	10µM*	-17.2%	8.1%	/	/	-22.6%	/
Nc1cc(C(=O)O)ccc1Sc1ccccc1C(=O)O	6.2%	44.7µM*	/	?	28.4%	?	/	/	-10.5%	/

Source: PubChem BioAssay
